Test [1] in a line: Cell Viability - BJ (AID 421).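 Also: potency is read from the fitted curve at half-maximal effect; cells exposed to compound for 40 hours at 37 °C before readout.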 The following applies: BJ fibroblast viability, qHTS. The essentials: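 Quantitative HTS: ATP depletion in BJ cells after 40 hr compound exposure in complete culture medium, detected with CellTiter-Glo; AC50 from standard Hill fits.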
A short description of test [2]: Cell Viability - Jurkat (AID 426;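 active = dose-dependent loss of cell ATP signal giving a full or clear fitted curve, ranked by lower potency value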; also: potency is read from the fitted curve at half-maximal effect). The following applies: qHTS. The essentials:
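Jurkat (Clone E6-1) cells, 5000/well in complete medium, exposed to compounds for 40 hr at 37C; intracellular ATP measured by CellTiter-Glo luminescence after 20 min at room temperature. AC50 from Hill fits.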

Test [3] can be described thus: Cell Viability - HepG2 (AID 433).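 Also: potency is read from the fitted curve at half-maximal effect; potency for ATP loss meaning cytotoxicity.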 The following applies: qHTS. An outline of the steps:
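In this qHTS format, a 40 h, 37 °C compound incubation of HepG2 cells in complete medium precedes a 20 min CellTiter-Glo step at room temperature. Tamoxifen and doxorubicin serve as positive controls; Hill-equation fits yield AC50.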
Background: In qHTS, concentration-response curves come from the screen itself.

Test [4] can be described thus: Cell Viability - MRC5 (AID 434).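 Also: potency is read from the fitted curve at half-maximal effect; potency reflects cytotoxicity seen as loss of intracellular ATP.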 Particulars: MRC5 lung fibroblast viability, qHTS. The essentials:
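MRC5 normal human lung fibroblasts, 1500 cells/well, exposed to compound for 40 hr at 37 C. Cellular ATP was read by CellTiter-Glo luminescence; data normalized to DMSO and 100 uM tamoxifen, with AC50 from Hill fits.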

Test [5] in a line: Cell Viability - SK-N-SH (AID 435).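 Also: potency is read from the fitted curve at half-maximal effect; compound exposure lasted 40 h at 37 °C.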 Particulars: SK-N-SH neuroblastoma cell viability qHTS. The essentials:
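Human neuroblastoma line, 40 h exposure at 37 °C, ATP quantified via luciferase luminescence; DMSO and 100 uM tamoxifen define 0 and 100% inhibition for AC50 fitting.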

In test [6] the target is Mitogen-activated protein kinase 10 (Mus musculus) (UniProt Q61831). The test is described as follows: JNK3 AlphaScreen Assay (AID 530; active = well fitted curve in either direction with a large enough effect, not every such curve was filed as active;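 also: kinase came from lysate of stimulated human HepG2 cells; signal reports phosphorylation of biotinylated GST-cJun 1-79 at Ser73 with 10 µM ATP; % is scaled to controls: 0 for no effect and ±100 for the full control effect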). The essentials: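 Pre-activated (IL-1β/TNFα) JNK3 in HepG2 lysates phosphorylates biotin-GST-cJun(1-79), 10 uM ATP; anti-phospho-cJun(Ser73) AlphaScreen read at room temperature, pH 7.6 Tris buffer. Compounds pre-incubated 15 min as titrations.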
Background: Alpha assays give light when donor and acceptor beads are brought close together.

Test [7] can be described thus: Cell Viability - N2a (AID 540; active = well fitted curve in the direction sought with a large enough effect; an effect the other way counts as inactive or inconclusive; also: nearly all actives have a fitted effect of over 45% in size; also: potency is read from the fitted curve at half-maximal effect;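 as to activity change, negative = cytotoxicity: plate controls were DMSO alone for no effect and tamoxifen control for full effect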). The following applies: N2a mouse neuroblastoma cell viability; activity change, negative = cytotoxicity: at 92.2 µM (top of the series). An outline of the steps: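 Mouse neuroblastoma N2a cells, 1500/well, exposed to compounds 40 h at 37 °C in complete medium. Viability measured as cellular ATP by CellTiter-Glo luminescence; AC50 from Hill fits of concentration-response.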

A short description of test [8]: Cell Viability - NIH 3T3 (AID 541; active = well fitted curve in the direction sought with a large enough effect; an effect the other way counts as inactive or inconclusive;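 also: plate controls were DMSO alone for no effect and tamoxifen positive control for full effect; nearly all actives have a fitted effect of over 25% in size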). The following applies: NIH 3T3 cell viability, qHTS; at 92.2 µM (top of the series). The essentials: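 Mouse NIH 3T3 fibroblasts, 1000 cells/well, rested 5 hr at 37 °C, then exposed to compound for 40 hr at 37 °C in complete medium. Viability read as intracellular ATP by CellTiter-Glo luminescence; AC50 from Hill-equation fits of concentration-response data.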

The nature of test [9]: Cell Viability - HUV-EC-C (AID 542; active = well fitted curve in the direction sought with a large enough effect; an effect the other way counts as inactive or inconclusive; also: nearly all actives have a fitted effect of over 35% in size; also: potency is read from the fitted curve at half-maximal effect). An outline of the steps: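 HUV-EC-C human vascular endothelial cells, 1000/well, exposed to compound for 40 hr at 37 °C in complete medium. Intracellular ATP was read by CellTiter-Glo luminescence. AC50 came from Hill-equation fits of concentration-response data.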
Test [10] in a line: Cell Viability - H-4-II-E (AID 543; active = well fitted curve in the direction sought with a large enough effect; an effect the other way counts as inactive or inconclusive; also: nearly all actives have a fitted effect of over 35% in size; also: potency is read from the fitted curve at half-maximal effect). The essentials:
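Rat hepatoma H-4-II-E cells, 1500 per well, treated 40 h at 37 °C in complete medium. Cellular ATP read by CellTiter-Glo luminescence; AC50 from Hill fits of concentration-response.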

Test [11] in a line: Cell Viability - SH-SY5Y (AID 544; active = well fitted curve in the direction sought with a large enough effect; an effect the other way counts as inactive or inconclusive; also: nearly all actives have a fitted effect of over 55% in size; also: potency is read from the fitted curve at half-maximal effect;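 as to viability change, negative = cytotoxic: 0% = DMSO alone and -100% = 100 µM tamoxifen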). The following applies: SH-SY5Y neuroblastoma cell viability; viability change, negative = cytotoxic: at 92.2 µM (top of the series). The essentials: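 SH-SY5Y human neuroblastoma cells (1500/well) incubated 5 h, then compound-treated 40 h at 37 °C in complete medium. Viability read as intracellular ATP by CellTiter-Glo luminescence after 20 min; AC50 from Hill-equation fits of qHTS concentration-response.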

Test [12] can be described thus: Cell Viability - Renal Proximal Tubule (AID 545; active = well fitted curve in the direction sought with a large enough effect; an effect the other way counts as inactive or inconclusive; also: nearly all actives have a fitted effect of over 40% in size; also: potency is read from the fitted curve at half-maximal effect;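 as to activity change, negative = cytotoxicity: 0% = DMSO only and -100% = 100 µM tamoxifen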). The following applies: renal proximal tubule cells viability, primary cells of rat origin; activity change, negative = cytotoxicity: at 91.7 µM (top of the series). The essentials: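 In this qHTS format, normal rat kidney-derived proximal tubule cells in complete culture medium receive compound titrations, then sit 40 hours at 37 °C before luciferase-based ATP quantitation; potency is reported as AC50 from concentration-response curves.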

Test [13] is described as follows: AP1 Signaling Pathway (AID 357; active = well fitted curve in either direction with a large enough effect, not every such curve was filed as active;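 also: ME-180 reporter cells stimulated with EGF at its EC50 level; % is scaled to controls: 0 for no effect and ±100 for the full control effect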). The essentials: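 In this screen, ME-180 cells in Opti-MEM with 0.5% dialyzed FBS received EC50 EGF and compound titrations for 5 h. AP-1 reporter beta-lactamase was detected via CCF4 ratio, giving AC50 for positive and negative modulators.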
Test [14] is described as follows: NFAT Signaling Pathway (AID 444; active = well fitted curve in either direction with a large enough effect, not every such curve was filed as active;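 also: carbachol stimulus at about its EC50 of 1 µM final; % is scaled to controls: 0 for no effect and ±100 for the full control effect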). An outline of the steps:
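Jurkat cells with NFAT-driven β-lactamase reporter and co-expressed M1 receptor, stimulated with carbachol (final 1 uM, ~EC50), compound titration, 5 h at 37 °C. CCF4 loaded 1 h at RT; 460/530 nm ratio gave %activity and AC50.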

Test [15] can be described thus: Stat Signaling Pathway (AID 446; active = well fitted curve in either direction with a large enough effect, not every such curve was filed as active;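 also: ME-180 cervical cancer cells given 40 pM IL-6 alongside compound; SIE-controlled beta-lactamase reporter measured as 460/530 nm FRET emission ratio; % is scaled to controls: 0 for no effect and ±100 for the full control effect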). The following applies: ME-180 (cervical carcinoma) SIE beta-lactamase reporter, IL-6 stimulated, 5 h; at 17.2 µM (top of the series). An outline of the steps: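 IL-6/STAT signaling read in ME-180 cells via an SIE beta-lactamase reporter. Stimulus was 40 pM IL-6 (its AC50) for 5 hrs, so both activation and inhibition register.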
The target in test [16] is Glucocorticoid receptor (Homo sapiens) (UniProt P04150). The test is described as follows: GR-GFP Redistribution (AID 450;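 active = compounds whose dose series gives a full or clear partial fitted curve of increased nuclear translocation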; also: potency is read from the fitted curve at half-maximal effect). The following applies: U2OS GR-GFP nuclear translocation, laser cytometry, 2 h.
Sequence of Glucocorticoid receptor (Homo sapiens) (P04150 whole entry, looked up, the tested form may be a part): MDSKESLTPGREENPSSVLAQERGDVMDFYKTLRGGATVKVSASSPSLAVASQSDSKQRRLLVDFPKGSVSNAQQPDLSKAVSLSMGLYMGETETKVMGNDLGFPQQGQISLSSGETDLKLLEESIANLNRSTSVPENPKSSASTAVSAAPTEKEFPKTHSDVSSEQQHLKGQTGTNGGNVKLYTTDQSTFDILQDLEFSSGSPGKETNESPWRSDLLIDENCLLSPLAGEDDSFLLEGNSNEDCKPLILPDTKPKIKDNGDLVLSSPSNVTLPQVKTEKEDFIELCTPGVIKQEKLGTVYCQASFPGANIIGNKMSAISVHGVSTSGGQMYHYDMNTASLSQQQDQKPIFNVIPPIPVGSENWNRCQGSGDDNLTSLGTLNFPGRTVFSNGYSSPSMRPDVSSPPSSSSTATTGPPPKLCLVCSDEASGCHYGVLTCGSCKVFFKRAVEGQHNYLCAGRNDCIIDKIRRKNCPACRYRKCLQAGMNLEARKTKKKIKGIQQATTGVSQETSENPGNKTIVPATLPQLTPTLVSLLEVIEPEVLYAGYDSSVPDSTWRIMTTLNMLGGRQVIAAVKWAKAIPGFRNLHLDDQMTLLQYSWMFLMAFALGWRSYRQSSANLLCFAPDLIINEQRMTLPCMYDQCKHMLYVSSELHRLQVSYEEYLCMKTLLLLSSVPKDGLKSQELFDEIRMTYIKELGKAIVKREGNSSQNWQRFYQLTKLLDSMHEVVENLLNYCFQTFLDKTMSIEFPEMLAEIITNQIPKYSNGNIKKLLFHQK
Test [17] has the same target. Kind of test: GR-EFC Redistribution (AID 451). Also: potency is read from the fitted curve at half-maximal effect. Particulars: CHO-K1 GR-EFC translocation, beta-gal luminescence, 2 h. An outline of the steps: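 CHO-K1 cells expressing nuclear EA and GR-ED fragments of b-gal; compounds titrated up to 46 uM final, 2 h at 37 C. GR nuclear translocation read as complemented b-gal luminescence after 1 h RT detection.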
For test [18], the target named is Cytochrome P450 1A2 (Homo sapiens) (UniProt P05177). Kind of test: p450-cyp1a2 (AID 410). Also: potency is read from the fitted curve at half-maximal effect. An outline of the steps:
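20nM CYP1A2 with 100uM Luciferin-ME (at Km) in 100mM KPO4; compound preincubated 10 min, NADPH regeneration added, 60 min at room temperature. Luciferin quantified by luminescence after detection reagent; normalized to 57 uM furafylline.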

A short description of test [19]: Cell Viability - Hek293 (AID 427;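 active = compounds whose dose-response curve shows a full or clear partial loss of cell viability, called from curve shape rather than a numeric limit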;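 also: potency is read from the fitted curve at half-maximal effect; cells exposed to compound for 40 hours at 37 °C before reading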). The following applies: qHTS. The essentials:
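AC50 values derive from Hill-modelled concentration-response of ATP-based luminescence, normalized between DMSO-only and 100 uM tamoxifen controls. Cells were exposed in complete culture medium for 40 hr at 37 °C before detection.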

Values joined by “and” are separate entries in the source; they are usually repeats but may differ in a detail not shown here. Equal entries are not always repeated. Unmarked numbers belong to inactive results. Inconclusive results are not listed. Active and inactive are the calls of the source. Unless noted, calls follow the shape of the full dose curve. Where only a bound is given, the exact number is not on record here.

Sequence of Cytochrome P450 1A2 (Homo sapiens) (P05177 whole entry, looked up): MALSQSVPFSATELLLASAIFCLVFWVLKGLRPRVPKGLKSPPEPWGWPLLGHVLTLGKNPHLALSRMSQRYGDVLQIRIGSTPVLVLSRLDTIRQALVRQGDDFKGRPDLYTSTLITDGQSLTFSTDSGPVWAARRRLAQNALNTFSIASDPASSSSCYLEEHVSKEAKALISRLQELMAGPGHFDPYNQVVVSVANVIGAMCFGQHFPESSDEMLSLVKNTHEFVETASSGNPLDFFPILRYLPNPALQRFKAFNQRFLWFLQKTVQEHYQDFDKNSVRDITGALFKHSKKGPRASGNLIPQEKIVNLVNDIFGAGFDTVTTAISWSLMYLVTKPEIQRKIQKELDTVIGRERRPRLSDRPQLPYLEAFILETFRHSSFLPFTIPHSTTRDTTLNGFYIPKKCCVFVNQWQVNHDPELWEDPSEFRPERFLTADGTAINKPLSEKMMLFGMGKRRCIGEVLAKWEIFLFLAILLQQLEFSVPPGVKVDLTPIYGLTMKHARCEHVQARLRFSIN

As for `CC1=C(/C=C/C(C)=C/C=C/C(C)=C/C(=O)Nc2ccc(O)cc2)C(C)(C)CCC1`, the Potency in [1] was 30.8 µM (active); in test [2], 2.16 µM (active); in test [3] it was 34.9 µM (active); in test [4] it was 24.7 µM (active); in [5], 7.43 µM (active); in test [7] it was 31.6 µM (active). Further, the Potency was 31.6 µM (active) in test [9], 20 µM (active) in test [10], 12.6 µM (active) in test [11] and 20 µM (active) in test [12]. The call in test [6] was inactive. For the same compound, the activity change, negative = cytotoxicity in test [8] is -85.6% (active).

Regarding `CC(C)(C)c1ccc(C(O)CCCN2CCC(C(O)(c3ccccc3)c3ccccc3)CC2)cc1` (stereo unspecified), the outcome in [13] and in test [14] was inactive. In addition, the activity, negative = inhibition in test [15] is -1.77%. In [16], the Potency is above 20.6 µM.

Regarding `O=C1C[C@@H](c2ccc(O)cc2)Oc2cc(O)cc(O)c21`, the result in test [13], in test [14] and in [6] was inactive. For the same compound, the activity, negative = inhibition in [15] was 0.762%. Also, the Potency is > 20.6 µM and > 46 µM in test [16]; > 20.6 µM and > 46 µM in test [17].

Consider `COc1ccc(Cc2nccc3cc(OC)c(OC)cc23)cc1OC`, for which the Potency in test [18] was 25.1 µM (active) and 10 µM (active) and 31.6 µM (active). Besides, the result in test [6] was inactive.

For the compound `CCn1cc(C(=O)O)c(=O)c2ccc(C)nc21`, the Potency in test [1], in test [2], in [19], in [3], in test [4] and in test [5] was above 92 µM throughout. Moreover, the Potency result in test [7], in test [9], in test [10], in test [11] and in test [12] was “inactive” each time. Moreover, the activity change, negative = cytotoxicity in [8] is 4.63%.

For `Nc1ncnc2c1ncn2[C@@H]1O[C@@H](CO)[C@H](O)[C@H]1O`, the compound was classed as inactive in test [13], in [14] and in test [6]. For the same compound, the activity, negative = inhibition in test [15] was -10%. The Potency in [16] and in test [17] was above 20.6 µM each time.

Turning to `CC(=O)O[C@]1(C(C)=O)CC[C@H]2[C@@H]3C=C(Cl)C4=CC(=O)[C@@H]5C[C@@H]5[C@]4(C)[C@H]3CC[C@@]21C`, the Potency in test [1], in test [3] and in [4] was above 92 µM each time. Moreover, in test [6], the call was inactive. In test [8], the activity change, negative = cytotoxicity was -124% (active). The Potency result in test [9], in test [11] and in [12] was “inactive” each time.

Consider `O=C(O)Cc1cccc2ccccc12`, for which the Potency in test [1], in test [2], in test [19], in test [3], in test [4] and in test [5] was above 92 µM each time. Moreover, in test [6], the result was inactive. For the same compound, the Potency entry in test [7], in test [9], in [10], in [11] and in test [12] was “inactive” in each case. Moreover, the activity change, negative = cytotoxicity in test [8] was -29.6%.

Consider `O=c1cc(-c2ccccc2)oc2cc(O)c(O)c(O)c12`, for which the Potency in test [18] is 398 nM (active) and 501 nM (active); in test [16] it was above 46 µM; in test [17] it was above 46 µM. For the same compound, in test [6], the compound was classed as inactive.

On to `O=c1cc(-c2ccccc2)oc2cc(O)cc(O)c12`, for which the Potency in test [16] and in [17] was above 20.6 µM in each case.

Take `O=C(O)c1cc(-c2ccccc2)nc2ccccc12`: the call in test [13] and in test [14] was inactive. Further, in test [15], the activity, negative = inhibition was -0.648%. Besides, in test [16], the Potency is above 20.6 µM.

Regarding `CC1(C)CCC2=C(O1)c1ccccc1C(=O)C2=O`, the values for the Potency in test [18], in test [16] and in test [17] were 3.98 µM (active), above 46 µM and above 46 µM, respectively. Moreover, the outcome in test [6] was inactive.

Turning to `CS(=O)c1ccc(-c2nc(-c3ccc(F)cc3)c(-c3ccncc3)[nH]2)cc1` (stereo unspecified), the Potency was 631 nM (active) and 3.98 µM (active) in [18]; above 46 µM in test [16]; above 46 µM in [17].

As for `CC[C@]1(O)C[C@@H]2CN(CCc3c([nH]c4ccccc34)[C@@](C(=O)OC)(c3cc4c(cc3OC)N(C)[C@H]3[C@@](O)(C(=O)OC)[C@H](OC(C)=O)[C@]5(CC)C=CCN6CC[C@]43[C@@H]65)C2)C1`, in test [13], the result was inactive. The activity, negative = inhibition in test [15] was -9.58%. The Potency in test [16] is above 20.6 µM.

Turning to `O=c1c(O)c(-c2ccc(O)cc2)oc2cc(O)cc(O)c12`, the Potency in [1], in [2], in [19], in test [3], in [4] and in [5] was above 92 µM in each case. The Potency in [16] was > 20.6 µM and > 46 µM; in [17], > 20.6 µM and > 46 µM. In [6], the result was inactive. Besides, the Potency result in test [7], in test [9] and in test [12] was “inactive” each time.

In the case of `COc1ccc2c3c1OC1C[C@@H](O)C=C[C@@]31CCN(C)C2` (stereo partly specified), the outcome in test [13], in test [14] and in test [6] was inactive. Besides, the activity, negative = inhibition in [15] was 12.6%. The Potency in [16] and in test [17] was above 20.6 µM in each case.

These data come from PubChem BioAssay (NCATS).
